These results are taken from PubChem BioAssay (NCI).

Among the test systems are DU-145 prostate; K-562 leukemia; MALME-3M melanoma; MDA-MB-231 breast; SF-268 CNS; SF-295 CNS; SF-539 CNS; UACC-257 melanoma; M14 melanoma; HCT-15 colon; HT29 colon; SNB-75 CNS; SNB-19 CNS; U251 CNS; SK-MEL-5 melanoma; UACC-62 melanoma; LOX IMVI melanoma; SK-MEL-28 melanoma; PC-3 prostate; RXF 393 renal.
Assay in all cases: NCI-60 one-dose screen, 48 h (100 = growth as untreated, 0 = no growth, -100 = all killed)
Holding throughout (details): 10 µM unless noted

The structures appear in SMILES notation. This is part of a sample that, as a whole, favours compounds with a hit. Of some 83,000 tested, about 20% had one in any assay.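 Values shown are percent growth following 48 h exposure of cells in 96-well plates to a single concentration of compound; below 10 was considered active.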 Values without a mark were called inactive. The source made the active and inactive calls.

Consider `COc1cc2c(cc1OC)C(=O)OC2`, for which the growth was 109% in the experiment on DU-145 prostate; 118% in the experiment on K-562 leukemia; 124% in the experiment on MALME-3M melanoma; 102% in the experiment on MDA-MB-231 breast; 100% in the experiment with SF-268 CNS; 102% in the experiment on SF-295 CNS. Further, the growth was 97% in the experiment on SF-539 CNS; 13.3% in the experiment with UACC-257 melanoma; 119% with M14 melanoma; 119% with HCT-15 colon; 109% in the experiment with HT29 colon; 78.7% in the experiment with SNB-75 CNS. Moreover, the growth with SNB-19 CNS was 113%; in the experiment with U251 CNS, 106%; in the experiment with SK-MEL-5 melanoma, 99.4%; in the experiment with UACC-62 melanoma it was 97.6%; in the experiment on LOX IMVI melanoma, 109%; with SK-MEL-28 melanoma it was 147%.

For the compound `O=C1OC(c2ccc(-c3ccccc3)cc2)=C/C1=C/c1c(Cl)cccc1Cl`, the growth with DU-145 prostate is 96.3%; with K-562 leukemia, 89.5%; in the experiment on MALME-3M melanoma, 64%; in the experiment on MDA-MB-231 breast, 95.9%; in the experiment with SF-268 CNS it was 96.7%; with SF-539 CNS, 102%. The growth with UACC-257 melanoma was -33.6% (active); in the experiment with M14 melanoma it was 105%; in the experiment with HCT-15 colon, 83.7%; in the experiment with HT29 colon it was 101%; with SNB-75 CNS, 85.1%; with SNB-19 CNS, 105%. Also, the growth with U251 CNS is 102%; in the experiment with PC-3 prostate, 91.8%; with SK-MEL-5 melanoma, 101%; with UACC-62 melanoma it was 85.5%; in the experiment on LOX IMVI melanoma, 103%; with SK-MEL-28 melanoma, 101%.

`Cc1nc([C@H]2CC[C@H]3[C@@H]4CCC5=CC(=O)CC[C@]5(C)[C@H]4CC[C@]23C)cs1`: the growth in the experiment on DU-145 prostate is 99.7%; in the experiment on K-562 leukemia, 18%; with MALME-3M melanoma, 99.5%; with MDA-MB-231 breast, 97.4%; in the experiment on SF-268 CNS, 91.7%; in the experiment with SF-295 CNS, 46.1%. Also, the growth in the experiment with SF-539 CNS is 93.4%; in the experiment with UACC-257 melanoma, 39.2%; in the experiment with M14 melanoma, 74.1%; in the experiment on HCT-15 colon it was 75.2%; in the experiment with HT29 colon it was 62.2%; in the experiment on SNB-75 CNS, 104%. Further, the growth with SNB-19 CNS is 91.3%; with U251 CNS, 66%; in the experiment with PC-3 prostate, 19.6%; in the experiment on SK-MEL-5 melanoma, 24.7%; with UACC-62 melanoma it was 59.4%; in the experiment with LOX IMVI melanoma, 56.5%. Further, the growth in the experiment with SK-MEL-28 melanoma was 93.4%.

`CC(=O)Nc1ccc(Cl)cc1Cl`: the growth in the experiment on DU-145 prostate is 111%; in the experiment on K-562 leukemia, 64.9%; in the experiment on MALME-3M melanoma, 112%; in the experiment with MDA-MB-231 breast, 100%; with SF-268 CNS, 97.4%; in the experiment with SF-295 CNS, 83.8%. Further, the growth in the experiment on SF-539 CNS was 98.3%; in the experiment with UACC-257 melanoma, 124%; with M14 melanoma, 102%; in the experiment with HCT-15 colon, 118%; in the experiment with HT29 colon it was 103%; in the experiment on SNB-75 CNS, 91.2%. For the same compound, the growth was 97.8% with SNB-19 CNS; 103% with U251 CNS; 308% in the experiment on PC-3 prostate; 95.7% in the experiment with SK-MEL-5 melanoma; 96.4% in the experiment with UACC-62 melanoma; 93.8% with LOX IMVI melanoma. In the experiment on SK-MEL-28 melanoma, the growth was 157%.

On to `Cc1cc2nc3c(=O)[nH]c(=O)nc-3n(CC=O)c2cc1C`, for which the growth with DU-145 prostate is 116%; in the experiment with K-562 leukemia, 96%; in the experiment with MALME-3M melanoma, 112%; in the experiment on MDA-MB-231 breast, 106%; in the experiment on SF-268 CNS, 99.5%; in the experiment on SF-295 CNS, 92.2%. The growth with SF-539 CNS was 93.6%; in the experiment with UACC-257 melanoma, 159%; in the experiment with M14 melanoma, 109%; in the experiment with HCT-15 colon, 106%; in the experiment with HT29 colon, 102%; in the experiment with SNB-75 CNS it was 89.3%. In addition, the growth was 103% in the experiment with U251 CNS; 122% with PC-3 prostate; 98.6% with SK-MEL-5 melanoma; 92.2% in the experiment on UACC-62 melanoma; 101% in the experiment with LOX IMVI melanoma; 117% in the experiment on SK-MEL-28 melanoma.

For the compound `CCOc1c(C#N)c2c(N)ncnc2n1C1OC(CO)C(O)C1O` (centres undefined), the growth with DU-145 prostate was -10.5% (active); in the experiment with K-562 leukemia, 0.169% (active); in the experiment with MALME-3M melanoma, 59.2%; with MDA-MB-231 breast, 87.1%; with SF-268 CNS, 25.2%; with SF-295 CNS, 71.3%. For the same compound, the growth was 62.5% in the experiment on SF-539 CNS; 83.5% with UACC-257 melanoma; 35% in the experiment with M14 melanoma; 23.1% in the experiment on HCT-15 colon; 22.6% in the experiment with HT29 colon; 62.4% with SNB-75 CNS. For the same compound, the growth is 72.7% in the experiment on SNB-19 CNS; 35.4% in the experiment with U251 CNS; 16.2% in the experiment with PC-3 prostate; 79% in the experiment on SK-MEL-5 melanoma; 49.8% in the experiment on UACC-62 melanoma; 18.9% in the experiment with LOX IMVI melanoma. For the same compound, the growth in the experiment on SK-MEL-28 melanoma is 20.4%.

With `NC(N)=N/N=C\c1cccc(OCc2ccccc2)c1`, the growth is 101% with DU-145 prostate; 27.1% in the experiment on K-562 leukemia; 85.8% in the experiment on MALME-3M melanoma; 76% in the experiment with MDA-MB-231 breast; 62.1% with RXF 393 renal; 85.1% in the experiment with SF-295 CNS. The growth with SF-539 CNS was 77.5%; in the experiment with UACC-257 melanoma, 70.8%; in the experiment on M14 melanoma it was 59.7%; with HCT-15 colon, 45%; with HT29 colon, 1.4% (active); with SNB-75 CNS it was 63.8%. Further, the growth in the experiment with SNB-19 CNS was 83.2%; with U251 CNS it was 23.3%; with PC-3 prostate it was 71.5%; in the experiment with SK-MEL-5 melanoma, 33%; in the experiment on UACC-62 melanoma it was 84.9%; in the experiment with LOX IMVI melanoma it was 51%. For the same compound, the growth with SK-MEL-28 melanoma is 86%.

As for `CC1(C)C(N(O)C(=O)Nc2ccc(Cl)cc2)N(c2ccc(Cl)cc2)C(=O)N1CC(=O)N/N=C/C=C/c1ccc([N+](=O)[O-])o1` (centres undefined), the growth in the experiment on DU-145 prostate is 12.5%; in the experiment with K-562 leukemia, 13.1%; in the experiment with MALME-3M melanoma, -42.6% (active); in the experiment on MDA-MB-231 breast, -48.7% (active); in the experiment with RXF 393 renal, -77.9% (active); in the experiment with SF-295 CNS, 54.9%. In addition, the growth is -73.3% (active) in the experiment on SF-539 CNS; -33.7% (active) with UACC-257 melanoma; -65.6% (active) with M14 melanoma; 37.5% with HCT-15 colon; -43% (active) in the experiment on HT29 colon; 9.93% (active) in the experiment on SNB-75 CNS. The growth is 48.5% with SNB-19 CNS; -14.4% (active) with U251 CNS; 8.77% (active) in the experiment with PC-3 prostate; -96.5% (active) with SK-MEL-5 melanoma; -40.5% (active) with UACC-62 melanoma; 0.58% (active) in the experiment on LOX IMVI melanoma. Also, the growth with SK-MEL-28 melanoma is -55.5% (active).
